Results as given in PubChem BioAssay.
Activity calls are given as the source filed them. Unless noted, no rule for the calls is given here.

What was measured:
[1] = A549 cell viability effects, profiling panel, calcein-AM fluorescence, 48 h, basal (AID 1162); settings: higher = more signal; also: test concentration not given here
[2] = adipocyte viability effects, profiling panel, cell-based, 3T3-L1 adipocytes, calcein-AM fluorescence, 48 h, basal (AID 1163); settings: 3T3-L1 adipocytes viability, higher = more signal; also: test concentration not given here
[3] = HepG2 cell viability effects, profiling panel, calcein-AM fluorescence, 48 h, basal (AID 1164); settings: higher = more signal; also: test concentration not given here
[4] = MM1S cell viability effects, profiling panel, calcein-AM fluorescence, 48 h, basal (AID 1165); settings: higher = more signal;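 also: viability of MM1S multiple myeloma cells under basal unstimulated conditions; test concentration not given here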
[5] = basal RPMI8226 viability, no added stimulus, profiling panel, cell-based, calcein-AM fluorescence, 48 h, PK04 Diversity Set (AID 1166); settings: RPMI8226 myeloma viability, higher = more signal;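 also: cells grown under basal conditions without added stimulus; test concentration not given here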
[6] = basal HepG2 mitochondrial membrane potential changes, profiling panel, cell-based, JC-1 fluorescence, 24 h, 100 nL compound (AID 1167); settings: higher = more signal; also: test concentration not given here
[7] = basal 3T3-L1 adipocyte mitochondrial potential changes, profiling panel, cell-based, JC-1 fluorescence, 3T3-L1 adipocytes, 24 h, 100 nL compound (AID 1168); settings: JC-1 mitochondrial fluorescence, higher = more signal, called active from +8 up or from −8 down; also: test concentration not given here
[8] = basal RPMI8226 mitochondrial membrane potential changes, profiling panel, cell-based, JC-1 fluorescence, 24 h, 100 nL compound (AID 1169); settings: RPMI8226 myeloma, JC-1 mitochondrial potential fluorescence, higher = more signal; also: test concentration not given here
[9] = basal MM1S mitochondrial membrane potential changes, profiling panel, cell-based, JC-1 fluorescence, 24 h, 100 nL compound (AID 1170); settings: higher = more signal; also: test concentration not given here
[10] = A549 lung cancer cell viability effects, profiling panel, resazurin fluorescence, 24 h, PK04 Diversity Set (AID 1171); settings: higher = more signal, called active from +8 up or from −8 down; also: test concentration not given here
[11] = HepG2 liver cancer cell viability effects, profiling panel, resazurin fluorescence, 24 h, PK04 Diversity Set (AID 1172); settings: higher = more signal; also: test concentration not given here
[12] = basal S. cerevisiae growth modulation, no modifier, primary screen, OD600, strain BY4716, 24 h, basal condition (AID 1173); settings: OD600, 24 h, higher = more signal, called active from +8 up or from −8 down
[13] = MM1S myeloma cell viability, profiling panel, resazurin fluorescence, basal, 24 h, PK04 Diversity Set (AID 1174); settings: higher = more signal, called active from +8 up or from −8 down;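 also: MM1S multiple myeloma cell line; test concentration not given here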
[14] = target: Dihydroorotate dehydrogenase (quinone), mitochondrial (Plasmodium falciparum (isolate 3D7)) (UniProt Q08210); test: PfDHODH enzyme inhibitors, primary screen, biochemical, C-terminal His tag, absorbance 600 nm (AID 1175); settings: DCIP absorbance 600 nm, higher = more signal, called active from +8 up or from −8 down;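 also: recombinant parasite enzyme with a five histidine tag at its C terminus; test concentration not given here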
Dihydroorotate dehydrogenase (quinone), mitochondrial (Plasmodium falciparum (isolate 3D7)), sequence (Q08210 whole entry, looked up): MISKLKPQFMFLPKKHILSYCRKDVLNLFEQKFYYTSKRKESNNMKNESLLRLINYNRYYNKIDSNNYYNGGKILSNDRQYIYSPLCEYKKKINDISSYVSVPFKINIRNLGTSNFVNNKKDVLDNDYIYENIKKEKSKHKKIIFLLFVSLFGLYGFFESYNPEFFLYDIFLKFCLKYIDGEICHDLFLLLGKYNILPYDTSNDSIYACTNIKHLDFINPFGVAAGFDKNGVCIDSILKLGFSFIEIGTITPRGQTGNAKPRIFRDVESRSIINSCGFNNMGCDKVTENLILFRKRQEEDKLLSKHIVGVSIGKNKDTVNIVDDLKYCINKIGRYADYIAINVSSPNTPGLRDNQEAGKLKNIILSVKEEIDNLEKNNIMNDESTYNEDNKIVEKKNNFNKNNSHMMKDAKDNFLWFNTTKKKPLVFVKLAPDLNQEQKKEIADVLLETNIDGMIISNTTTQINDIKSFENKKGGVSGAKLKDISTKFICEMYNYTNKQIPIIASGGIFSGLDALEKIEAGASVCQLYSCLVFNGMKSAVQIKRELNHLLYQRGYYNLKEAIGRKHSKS

[15] = P. aeruginosa biofilm formation inhibitors, primary screen, strain PAO1, LB-PBS medium, absorbance 600 nm (AID 1176); also: test concentration not given here; settings: P. aeruginosa PAO1 growth/biofilm, A600, 12 h; higher = more signal
[16] = S. cerevisiae RM11-1a growth modifiers, primary screen, strain RM11-1a, OD600, basal, 24 h (AID 1177); settings: OD600, 24 h, higher = more signal, called active from +8 up or from −8 down;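 also: cultures grown under basal conditions with no added stressor; test concentration not given here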
[17] = E. coli acrAB mutant growth effects, primary screen, E. coli filamentation inducers, strain DRC39, OD650, 24 h (AID 1178); settings: higher = more signal, called active from +8 up or from −8 down;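 also: growth measured as culture turbidity by optical density at 650 nm; test concentration not given here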
[18] = E. coli acrAB mutant growth effects, primary screen, E. coli filamentation inducers, strain DRC39, OD650, 48 h (AID 1179);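 also: screen aims at cell division blockers that make cells filament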; settings: E. coli DRC39 delta-acrAB growth, higher = more signal, called active from +8 up or from −8 down
[19] = RPMI8226 myeloma cell viability, profiling panel, resazurin fluorescence, basal, 24 h, PK04 Diversity Set (AID 1180); settings: higher = more signal;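 also: RPMI8826 multiple myeloma cell line at 5000 cells per well; test concentration not given here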
[20] = target: E3 ubiquitin-protein ligase XIAP (Homo sapiens) (UniProt P98170); test: XIAP binders, primary screen, biophysical, small-molecule microarray, fluorescence 635 nm (AID 1181); settings: small-molecule microarray binding, higher = more signal;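 also: score merges 667 nm emission and signal to noise over triplicate slides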
E3 ubiquitin-protein ligase XIAP (Homo sapiens), sequence (P98170 whole entry, looked up): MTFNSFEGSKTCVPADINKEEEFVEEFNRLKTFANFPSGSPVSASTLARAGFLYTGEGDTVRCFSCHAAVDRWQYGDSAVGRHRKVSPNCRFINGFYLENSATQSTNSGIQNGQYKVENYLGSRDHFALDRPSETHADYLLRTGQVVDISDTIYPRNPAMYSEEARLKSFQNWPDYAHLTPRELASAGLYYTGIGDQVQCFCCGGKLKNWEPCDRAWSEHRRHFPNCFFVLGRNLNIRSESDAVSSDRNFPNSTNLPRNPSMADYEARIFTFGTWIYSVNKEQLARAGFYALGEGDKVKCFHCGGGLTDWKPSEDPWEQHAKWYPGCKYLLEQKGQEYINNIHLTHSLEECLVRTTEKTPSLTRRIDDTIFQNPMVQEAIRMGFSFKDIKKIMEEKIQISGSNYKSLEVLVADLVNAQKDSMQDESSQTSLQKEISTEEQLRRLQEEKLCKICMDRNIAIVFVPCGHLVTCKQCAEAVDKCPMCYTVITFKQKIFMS

| SMILES | z-score [1] | z-score [2] | z-score [3] | z-score [4] | z-score [5] | z-score [6] | z-score [7] | z-score [8] | z-score [9] | z-score [10] | z-score [11] | z-score [12] | z-score [13] | composite z-score [14] | z-score [15] | z-score [16] | z-score [17] | z-score [18] | z-score [19] | composite z-score [20] |
| --- | --- | --- | --- | --- | --- | --- | --- | --- | --- | --- | --- | --- | --- | --- | --- | --- | --- | --- | --- | --- |
| NC(=O)NCC#Cc1ccc2c(c1)[C@]1(C(=O)N2)[C@H](c2ccc(OCCO)cc2)N2[C@H](c3ccccc3)[C@H](c3ccccc3)OC(=O)[C@H]2[C@@H]1C(=O)N1CCN(c2ncccn2)CC1 | 0.947 | 0.212 | 0.674 | -0.167 | 0.62 | -1.45 | 0.721 (inactive) | -0.726 | -0.669 | 1.1 (inactive) | 0.21 | 1.04 (inactive) | 0.963 (inactive) | -0.858 (inactive) | 2.71 (inactive) | 2.58 (inactive) | 0.665 (inactive) | 0.773 (inactive) | 1.79 | -0.149 |
| C[C@H]1ON(c2ccccc2)[C@@H](c2ccccc2)[C@@H]1C(=O)N1C(=O)OC[C@@H]1c1ccccc1 | -0.279 | 0.261 | -0.941 | 0.608 | -0.144 | -1.24 | 0.46 (inactive) | 0.488 | -0.127 | 0.535 (inactive) | 0.565 | 0.551 (inactive) | 0.715 (inactive) | -0.199 (inactive) | -0.189 (inactive) | 1.5 (inactive) | 0.259 (inactive) | -0.0075 (inactive) | 0.942 | -0.123 |
| COC(=O)c1ccc(OC)c(/C=C\CC(CCc2ccccc2)OC(C)=O)c1 (stereo not given) | -0.349 | -0.191 | -0.349 | -1.35 | 0.346 | -1.3 | -0.459 (inactive) | -0.48 | 0.893 | 0.671 (inactive) | -0.928 | -0.527 (inactive) | -0.0834 (inactive) | -0.162 (inactive) | -0.131 (inactive) | -0.424 (inactive) | 0.0214 (inactive) | -0.238 (inactive) | 0.271 | -0.253 |
| CCOc1cc(C(O)C2C=CC3C(=O)NC(=O)C3N2Nc2ccccn2)ccc1O (stereo not given) | -0.773 | -1.5 | -0.506 | -0.369 | -0.328 | -1.87 | -0.892 (inactive) | -0.0441 | 0.157 | -0.923 (inactive) | -1.35 | 1.67 (inactive) | -1.33 (inactive) | 0.21 (inactive) | 0.599 (inactive) | 0.24 (inactive) | -1.17 (inactive) | -0.0662 (inactive) | -0.672 | 0.0652 |
| NC(=O)NCC#Cc1ccc2c(c1)[C@]1(C(=O)N2)[C@H](c2ccc(O)cc2)N2[C@H](c3ccccc3)[C@H](c3ccccc3)OC(=O)[C@H]2[C@@H]1C(N)=O | 0.233 | -1.07 | 0.705 | 0.669 | 1.23 | -0.538 | -0.06 (inactive) | -0.371 | -0.691 | -1.08 (inactive) | -0.49 | -0.297 (inactive) | -0.226 (inactive) | -0.552 (inactive) | 0.185 (inactive) | 0.603 (inactive) | 0.968 (inactive) | 0.936 (inactive) | -0.11 | 0.074 |
| COCCOC(=O)N1C(=O)[C@@]2(c3cc(C#CCCO)ccc31)[C@H](c1ccc(OCCO)cc1)N1[C@H](c3ccccc3)[C@H](c3ccccc3)OC(=O)[C@H]1[C@@H]2C(=O)N1CCc2cc(OC)c(OC)cc2C1 | -0.874 | 0.586 | 0.863 | 0.541 | 0.263 | -0.0698 | 1.79 (inactive) | -0.299 | -1.48 | -0.533 (inactive) | -0.398 | 1.28 (inactive) | -1.24 (inactive) | -1.02 (inactive) | 1.64 (inactive) | 3.35 (inactive) | 0.154 (inactive) | 0.554 (inactive) | 0.908 | -0.102 |
| COCCOC(=O)N1C(=O)[C@@]2(c3cc(C#Cc4ccc(OC)cc4)ccc31)[C@H](c1ccc(OCCO)cc1)N1[C@H](c3ccccc3)[C@H](c3ccccc3)OC(=O)[C@H]1[C@@H]2C(N)=O | -0.383 | 0.806 | -0.792 | -1.14 | -2.7 | -0.617 | 1.98 (inactive) | -0.65 | -1.11 | -0.588 (inactive) | -0.83 | 1.71 (inactive) | -1.85 (inactive) | -0.675 (inactive) | 3.36 (inactive) | 2.82 (inactive) | 0.721 (inactive) | 0.366 (inactive) | -2.36 | 0.269 |
| O=C(N1CCOCC1)[C@@]1(CCS(=O)(=O)c2ccccc2)COC(c2ccc(OCCCO)cc2)=N1 | 0.437 | -1.09 | -0.0333 | 0.205 | 0.108 | -0.33 | -0.4 (inactive) | 0.238 | -0.659 | 0.201 (inactive) | 0.0754 | 0.0036 (inactive) | -0.262 (inactive) | 0.0576 (inactive) | 0.193 (inactive) | 0.0216 (inactive) | -0.0668 (inactive) | 0.589 (inactive) | -0.387 | -0.02 |
